Pf apPOL block – Pf-apPOL DNA polymerase inhibition; Recombinant Pf-apPOL, molecular beacon fluorescence, 1.5 h; inhibition, % at 10 µM; hit rate 0.25% among 210,000; AID 1794808
mHTT-CaM PPI inh – inhibitors of human mutant huntingtin-calmodulin interaction; inhibition, % at 15 µM; P42858; hit rate 3.6% among 190,000; AlphaScreen His-mHTT/GST-CaM binding, luminescence; AID 1671202;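 also: 0% = both proteins with DMSO and 100% = one protein alone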
Active calls of the source: *; nt = no result given; + = active, no number; ! = a repeat was not active. Rows were chosen to be rich in hits. Some 3.6% of all compounds tested hit in one or more screens of this group. Rule as the data show it: active = inhibition above about 50%; inactive = the rest.

SMILES | Pf apPOL block | mHTT-CaM PPI inh
O=C(NCCCc1ccccc1)c1cccc(NC(=O)c2ccccc2)c1 | 1 | -6
Nc1ccc2nc(-c3cc(Cl)c(N)c(Cl)c3)[nH]c2c1 | 2 | 54*
COc1cc(/C=C2\SC(=O)N(c3ccccc3)C2=O)cc(Br)c1O | -6 | 8
CSc1ccc(C2Nc3ccccc3C(=O)N2c2ccc(C)cc2)cc1 (configuration not stated) | -2 | -2
COc1ccc2c(c1)CN1CN(C3CCCC3)S(=O)(=O)CC21 (configuration not stated) | -4 | 44
CCOC(=O)CC[C@@H]1CC[C@]2(CCCN(C(=O)c3ccc4ccccc4n3)C2)O1 | -6 | -10
O=C(NCCNc1ccc(Nc2ccccn2)nn1)Nc1ccc(F)c(Cl)c1 | -5 | 100*
COc1ccc(CNc2ccc3c(c2)OCO3)cc1Br | -5 | 96*
CC(C)CN1CCn2cc(C(=O)N3CCN(c4ccccc4Cl)CC3)nc2C1 | -4 | 46
COc1cc(CN2CCN(c3cccc(C)c3C)CC2)cc(OC)c1OC | 0 | -5
c1ccc(C2=NN3C(C2)c2ccccc2OC32CCCC2)cc1 (configuration not stated) | 29 | 51*
CCn1cc(C2Nc3ccccc3C(=O)N2O)c(C)n1 (configuration not stated) | 9 | 5
CCOC(=O)/C(=C\C1=CC=C([N+](=O)[O-])C1)NC(=O)c1cccc(C)c1 | nt | -2
Cc1cccc(Cl)c1NC(=O)C1CC(=O)N(c2ccc(F)cc2)C1 (configuration not stated) | -5 | 4
O=C(Nc1c2c(nn1-c1ccc(Cl)cc1)CS(=O)(=O)C2)c1cccc(F)c1 | -1 | 9
C[C@H]1[C@@H](OC(=O)NCc2ccccc2Cl)CC[C@@]23CCCN2C(=O)CCC[C@@H]13 | -4 | -6
N#CC1=C(N)SC(N)=C(C#N)C1c1cccs1 | -6 | 63*!
CC(=O)N1CCN(CC(=O)N2N=C(c3ccc(C)cc3)CC2c2ccc(C)cc2)CC1 (configuration not stated) | -11 | 71*
COc1cc(C(C)(C)C)c(OC)cc1C(C)(C)C | 5 | nt
Cc1cc(NC(=O)c2ccc(=O)n(Cc3cccc(F)c3)n2)no1 | -18 | -11
COc1ccc(CCNC(=O)CN2C(=O)COc3ccc(Cl)cc32)cc1OC | -16 | -11
COc1cc(CN2CCCCCC2)cc(I)c1O | -1 | -6
CCn1c(-c2ccccc2)csc1=Nc1ccc(S(=O)(=O)O)cc1 | -3 | 17
CSc1ccc(C2Nc3ccccc3NC3=C2C(=O)CC(c2ccccc2)C3)cc1 (configuration not stated) | -10 | 49
CCN1/C(=C/c2cccc[n+]2C)C=Cc2ccccc21 | 3 | 19
SMILES | Pf apPOL block | mHTT-CaM PPI inh
CC1CC(C)CN(S(=O)(=O)N2CCCC(C(=O)NCCCN3CCCC3)C2)C1 (configuration not stated) | -11 | -7
O=C(Cc1ccccc1)Nc1ccc(Nc2ccccc2)cc1 | -4 | 62*
Cc1ccc(C(=O)N2CCN(c3cccc(Cl)c3)CC2)cc1 | -6 | 23
Cc1cccc(CNc2ccc3cn[nH]c3c2)c1 | -4 | 60*
Cc1cccc(C(=O)N=c2sccn2Cc2ccccc2C(=O)N2CCCC2)c1 | 0 | 15
N/C(=N\OC(=O)Oc1ccccc1)c1ccccn1 | -3 | +
CCNC(=O)N1CC(C(=O)NCC2CC2)CC(c2ccc(F)c(C)c2)C1 (configuration not stated) | 9 | 44
O=[N+]([O-])c1cc(C=Nc2cc(-c3ccccc3)ccc2O)c(O)c([N+](=O)[O-])c1 | -1 | 51*
CC(=O)N1CCC2(CC1)N=C(c1ccc3c(c1)OCO3)CC(c1cc(Cl)ccc1O)N2 (configuration not stated) | 1 | 79*
O=C1NCCCc2nc(Nc3ccccc3)sc21 | -4 | -7
Nc1cc(N)nc(SCC(=O)Nc2nonc2N)n1 | -3 | -3
CCOc1ccccc1NC(=O)CN(C)S(=O)(=O)c1ccc2[nH]c3c(c2c1)CCCC3 | -1 | 47
CCC1=NN(C(=O)COc2ccccc2C)C(O)(C(F)(F)F)C1 (configuration not stated) | -3 | -10
O=C(Nc1cccc2ccc(-n3ccnc3)nc12)c1ccccc1Cl | 1 | 62*
O=C1C(NS(=O)(=O)c2ccccc2)=CC(=NS(=O)(=O)c2ccc(F)cc2)c2ccccc21 | -5 | 5
Cc1cccc(Cn2c(CN3CCC(C(=O)NCc4ccco4)CC3)cc3ccccc32)c1 | 1 | 36
c1cnc(-c2n[nH]c(C3CCCNC3)n2)cn1 (configuration not stated) | -5 | 72*
Cc1ccnc(NC(c2ccccc2[N+](=O)[O-])c2ccc3cccnc3c2O)c1 (configuration not stated) | -3 | 100*
Nc1ccsc1CCCC(=O)O | -1 | 6
Cc1ccc(C(=O)CN2C(C(=O)c3ccccc3)=C(N(C)C)c3ccccc3S2(=O)=O)c(C)c1 | 4 | 55*
O=C(NCCc1ccccc1)N1CCCC1c1nc(-c2ccccc2)no1 (configuration not stated) | 0 | 1
COc1cc(/C=C2/C(=O)N(c3ccc(C)cc3)N=C2C)c([N+](=O)[O-])cc1OC | -7 | 49
COc1cccc2c1OC1(CCCCC1)N1N=C(c3ccc(C)o3)CC21 (configuration not stated) | -17 | 80*
Cc1ccccc1C(=O)Nc1ccccc1C(N)=O | -3 | 6
O=C(CCN1C(=O)c2ccccc2C1=O)NCc1ccco1 | -8 | 6
SMILES | Pf apPOL block | mHTT-CaM PPI inh
COc1ccc(CNc2ccc(F)c(Cl)c2)cc1C | -4 | -17
Cc1cc(C)c(NS(=O)(=O)c2ccc(Cl)c(C(=O)O)c2)c(C)c1 | -3 | -12
O=C(NCc1ccc2c(c1)OCO2)c1ccsc1 | -11 | nt
CCn1c(N2CCC(C(=O)Nc3cccc(OC)c3)CC2)cc(=O)n(C)c1=O | 0 | 44
O=S1(=O)CC(N2CCCC2)CN1Cc1cn(Cc2cccc(C(F)(F)F)c2)nn1 (configuration not stated) | -10 | -1
CC(C)C1C(=O)N(Cc2cn(Cc3ccco3)nn2)CCS(=O)(=O)N1Cc1ccc(-c2ccc(Cl)c(Cl)c2)cc1 (configuration not stated) | -10 | 83*
CCCCN(CCCC)S(=O)(=O)c1ccc(C(=O)Nc2nnc(C)o2)cc1 | -7 | 58*
O=C(N1CCN(c2cccc(Cl)c2)CC1)C1(S(=O)(=O)c2ccc(Cl)cc2)CC1 | -5 | 13
CCc1ccc(C2N(c3cc(Cl)ccc3OC)C(=O)C3CCCN32)cc1 (configuration not stated) | -3 | 33
O=C(c1ccccc1)c1ccc(NC(=O)c2cccs2)c(NC(=O)c2cccs2)c1 | 4 | 6

Assay outcomes deposited in PubChem by University of Kansas High Throughput Screening Laboratory.
